PubChem BioAssay (NCI)
Compounds without any hit were thinned out: in the full panel of roughly 79,000, 15% have a hit. Unmarked numbers belong to inactive results. The source made the active and inactive calls. Cut-off read from the data, not from the text of the source: active = growth inhibition above about 70%; inactive = the rest.

Test: NCI Yeast Anticancer Drug Screen. Data for the bub3 strain (AID 167)
Details: S. cerevisiae bub3 mutant strain, at 50.0 µM (retest, dose inferred, filed as 5.0), active compounds read high
Summary of the method: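 In this screen, a yeast mutant lacking normal mitotic checkpoint function is challenged with compound. Relative growth versus vehicle gives the inhibition value.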
For `c1ccc(-c2cc(C3CO3)c3ccccc3n2)cc1` (stereo unspecified), the growth inhibition was 31%.
In the case of `S=C1C(=Nc2ccccc2)N(c2ccccc2)/C(=N\c2ccccn2)N1c1ccccc1`, the growth inhibition is reported as 97% (active).
With `CCC(OC(C)=O)C1CC(C(C)C)CCC1C` (stereo unspecified) the growth inhibition was 29%.
In the case of `CC(C)=CCc1c2c(c(O)c3c(=O)c(-c4ccc(O)c(O)c4)coc13)C=CC(C)(C)O2`, the growth inhibition is reported as 92% (active).
`O=C(NC(N1CCN(c2cc3c(cc2F)c(=O)c(C(=O)O)cn3C2CC2)CC1)(C(F)(F)F)C(F)(F)F)c1ccccc1` showed a growth inhibition of 6%.
With `Fc1cc(F)c(F)c(S)c1F` the growth inhibition was 98% (active).
With `COc1ccc2cc3c4cc5c(cc4cc[n+]3cc2c1OC)OCO5` the growth inhibition was 96% (active).
In the case of `CCCCCCCCNCCCCCCCC`, the growth inhibition is reported as 99% (active).
With `Nc1cc(Cl)ccc1Nc1ccccc1` the growth inhibition was 92% (active).
In the case of `O=C(/C(=C/c1ccc(O)cc1)c1ccccc1)c1ccccc1`, the growth inhibition is reported as 98% (active).
With `O=Cc1ccccc1C=O` the growth inhibition was 76% (active).
In the case of `C1=CCN([B-](c2ccccc2)[C+]2CCCCC2)C=C1`, the growth inhibition is reported as 15%.
With `CC/C(=C(\c1ccccc1)c1ccc(OCC[N+](C)(C)C)cc1)c1ccccc1` the growth inhibition was 22%.
In the case of `O=S(=O)(c1cccc(C(F)(F)F)c1)N1c2ccccc2-n2cccc2C1c1cccnc1` (stereo unspecified), the growth inhibition is reported as 96% (active).
`Nc1ccc2c(c1)C(=O)c1c(F)cccc1-2` showed a growth inhibition of -33%.
With `CN(C)/C(=N/C(=S)Nc1ccccc1)SCc1ccccc1` the growth inhibition was 86% (active).
For `CCN(CC)C(=S)N/N=C(\C)c1ccccc1O`, the growth inhibition was 98% (active).
Compound `CC(C)OC(=O)NNc1cc(Cl)ccc1Cl` has a growth inhibition of 60%.
`CC(C)CCC[C@@H](C)[C@H]1CC[C@H]2[C@@H]3CC[C@H]4C[C@H](N)CC[C@]4(C)[C@H]3CC[C@]12C` showed a growth inhibition of 52%.
With `O=C1c2ccccc2-c2ccc(N=Cc3ccccc3)cc21` the growth inhibition was 18%.

Same assay, conditions: S. cerevisiae bub3 mutant strain, at 50.0 µM, active compounds read high
In the case of `COc1ccc2nc3cccc([N+](=O)[O-])c3c(NCCNCCN(C)C)c2c1`, the growth inhibition is reported as -5.3%.
In the case of `Cc1cccc(/C=N/NC(=S)NC2CCCCC2)n1`, the growth inhibition is reported as 72.7% (active).
With `COC(=O)C(=O)c1c(-c2ccc(Cl)c(Cl)c2)[nH]c2[nH]n(-c3ccccc3)c(=O)c2c1=O` the growth inhibition was 82.5% (active).
For `c1ccc([P+](CCN2Cc3ccccc3C2)(c2ccccc2)c2ccccc2)cc1`, the growth inhibition was 79.1% (active).
Work on `Cc1cc(C)c2[s+]snc2c1` yielded a growth inhibition of 52%.
In the case of `CC(C)(Br)C(=O)/C=C/c1ccccc1`, the growth inhibition is reported as 22.1%.
In the case of `Cc1ccc(S(=O)(=O)NC(=O)C2C(=O)CC3(CCCCC3)CC2=O)cc1`, the growth inhibition is reported as -17.9%.
In the case of `NC(=S)N1N=C2c3ccccc3CC[C@H]2[C@@H]1c1ccc(Cl)cc1`, the growth inhibition is reported as 83.2% (active).
In the case of `O=[N+]([O-])/C=C/c1cc2ccc3ccccc3c2[nH]1`, the growth inhibition is reported as 98.8% (active).
Compound `O=C1C(=C2CCCC2)CCC1CN1CCCCC1` (stereo unspecified) has a growth inhibition of 55.6%.
With `OC(CC(O)(C(F)(F)F)C(F)(F)F)c1ccc(C(O)CC(O)(C(F)(F)F)C(F)(F)F)cc1` (stereo unspecified) the growth inhibition was 99.5% (active).
With `COc1cc2c(cc1OC)[C@@H](Nc1ccc(C#N)cc1)C1COC(=O)[C@@H]1C2c1cc(OC)c(O)c(OC)c1` (stereo partly specified) the growth inhibition was 89.2% (active).
For `O=c1cccccc1[O-].O=c1cccccc1[O-].O=c1cccccc1[O-].[Eu+3]`, the growth inhibition was 92.8% (active).
For `O=C1c2ccccc2C(=O)c2sc(Nc3ccccc3Cl)nc21`, the growth inhibition was 90.1% (active).
With `NC(CCCCCCCCCCCCC(N)C(=O)c1ccccc1)C(=O)c1ccccc1` (stereo unspecified) the growth inhibition was -2.55%.
For `CC1=C(C)C(=O)C2=C(OCCO2)C1=O`, the growth inhibition was 59.4%.
With `c1ccc(-c2cc(C3CO3)c3ccccc3n2)cc1` (stereo unspecified) the growth inhibition was 93.2% (active).
With `S=C1C(=Nc2ccccc2)N(c2ccccc2)/C(=N\c2ccccn2)N1c1ccccc1` the growth inhibition was 97.7% (active).
`CCC(OC(C)=O)C1CC(C(C)C)CCC1C` (stereo unspecified) showed a growth inhibition of 21.4%.
For `CC(C)=CCc1c2c(c(O)c3c(=O)c(-c4ccc(O)c(O)c4)coc13)C=CC(C)(C)O2`, the growth inhibition was 84.8% (active).
Work on `O=C(NC(N1CCN(c2cc3c(cc2F)c(=O)c(C(=O)O)cn3C2CC2)CC1)(C(F)(F)F)C(F)(F)F)c1ccccc1` yielded a growth inhibition of -13.9%.
For `Fc1cc(F)c(F)c(S)c1F`, the growth inhibition was 90.9% (active).
With `COc1ccc2cc3c4cc5c(cc4cc[n+]3cc2c1OC)OCO5` the growth inhibition was 97.6% (active).
In the case of `CCCCCCCCNCCCCCCCC`, the growth inhibition is reported as 99.5% (active).
For `Nc1cc(Cl)ccc1Nc1ccccc1`, the growth inhibition was 84% (active).
With `O=C(/C(=C/c1ccc(O)cc1)c1ccccc1)c1ccccc1` the growth inhibition was 91.3% (active).
